Assay results taken from PubChem BioAssay (EPA / NIEHS).
Activity calls are given as the source filed them. The calls were made as follows: active = hit-call score of the fitted dose curve at least 0.9, where 1 is the maximum; inactive = score below 0.9.

Assays:
[1] = read-out: Macrophage colony-stimulating factor (MCSF), CSF1 (gene 1435); assay: BSK_hDFCGF_MCSF: BioMAP Diversity Plus: hDFCGF Assay for Macrophage colony-stimulating factor (MCSF) Biomarker Activity (AID 2283060); details: primary human foreskin fibroblasts; actives raise or lower the signal
Outline: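 Human foreskin fibroblast primary cultures; M-CSF measured by ELISA 24 hours after chemical dosing. Bidirectional fitting relative to DMSO, with overt cytotoxicity tracked by parallel SRB total-protein staining (0.1% SRB, 10% TCA fixation, 560 nm).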

[2] = BSK_hDFCGF_SRB: Viability Assessment in the BioMAP Diversity Plus: hDFCGF Assay (AID 2283061); details: primary human foreskin fibroblasts;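 also: cells exposed to compound for 24 h before the read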
Outline: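 Human foreskin fibroblasts in 96-well plates were treated 24 h. Total protein was measured by 0.1% SRB staining after 10% TCA fixation, read at 560 nm. Data were fitted bidirectionally against DMSO.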

[3] = read-out: TIMP metallopeptidase inhibitor 1 (TIMP1), TIMP1 (gene 7076); assay: BSK_hDFCGF_TIMP1: BioMAP Diversity Plus: hDFCGF Assay for TIMP metallopeptidase inhibitor 1 (TIMP1) Biomarker Activity (AID 2283062); details: primary human foreskin fibroblasts; actives raise or lower the signal
Outline: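 Human foreskin fibroblast primary cultures dosed for 24 h; secreted/surface TIMP-1 quantified by ELISA. Bidirectional curve fitting against DMSO baseline; cytotoxicity tracked in parallel cultures by SRB total-protein staining.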

[4] = read-out: Matrix Metallopeptidase 1 (MMP1), MMP1 (gene 4312); assay: BSK_hDFCGF_MMP1: BioMAP Diversity Plus: hDFCGF Assay for Matrix Metallopeptidase 1 (MMP1) Biomarker Activity (AID 2283064); details: primary human foreskin fibroblasts; actives raise or lower the signal
Outline: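 hDFCGF primary fibroblasts (human foreskin); chemical added; 24 h; MMP1 by ELISA; bidirectional fit vs DMSO.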

[5] = read-out: Vascular cell adhesion molecule 1 (VCAM1), VCAM1 (gene 7412); assay: BSK_hDFCGF_VCAM1: BioMAP Diversity Plus: hDFCGF Assay for Vascular cell adhesion molecule 1 (VCAM1) Biomarker Activity (AID 2283065); details: primary human foreskin fibroblasts; actives raise or lower the signal;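 as to AC50: VCAM-1 protein level quantified by ELISA after 24 h chemical exposure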
Outline: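 Human foreskin fibroblast primary cells dosed with chemical, VCAM-1 measured by ELISA at 24 h. Bidirectional curve fitting relative to DMSO as negative control/baseline.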

[6] = read-out: Plasminogen activator inhibitor-1 (PAI1), SERPINE1 (gene 5054); assay: BSK_hDFCGF_PAI1: BioMAP Diversity Plus: hDFCGF Assay for Plasminogen activator inhibitor-1 (PAI1) Biomarker Activity (AID 2283066); details: primary human foreskin fibroblasts; actives raise or lower the signal
Outline: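 Primary dermal fibroblasts (human foreskin), hDFCGF system; compound 24 h; PAI-1 by ELISA; bidirectional fit vs DMSO control.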

[7] = read-out: Intercellular Adhesion Molecule 1 (ICAM1), ICAM1 (gene 3383); assay: BSK_KF3CT_ICAM1: BioMAP Diversity Plus: KF3CT Assay for Intercellular Adhesion Molecule 1 (ICAM1) Biomarker Activity (AID 2283067); details: primary human keratinocytes with fibroblasts; actives raise or lower the signal
Outline: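 Human keratinocyte–foreskin fibroblast co-culture was treated for 24 h. Cell-surface ICAM-1 was quantified by ELISA, fitted bidirectionally relative to DMSO. Cytotoxicity was checked in parallel cultures by SRB total-protein staining.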

[8] = read-out: Interferon-gamma inducible Protein 10 (IP10), CXCL10 (gene 3627); assay: BSK_KF3CT_IP10: BioMAP Diversity Plus: KF3CT Assay for Interferon-gamma inducible Protein 10 (IP10) Biomarker Activity (AID 2283068); details: primary human keratinocytes with fibroblasts; actives raise or lower the signal
Outline: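 ELISA read-out of IP-10 after 24 h chemical dosing of human skin primary co-culture (keratinocytes, foreskin fibroblasts). Gain or loss of signal relative to DMSO, bidirectional curve fit.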

[9] = BSK_KF3CT_SRB: Viability Assessment in the BioMAP Diversity Plus: KF3CT Assay (AID 2283069); details: primary human keratinocytes with fibroblasts;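 also: total protein by sulforhodamine B staining as a cytotoxicity measure; read 24 h after compound addition; fitted for both signal gain and loss against DMSO baseline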
Outline: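 Keratinocytes co-cultured with foreskin fibroblasts (human primary); chemical added, 24 h; fix 10% TCA, stain 0.1% SRB, A560. Bidirectional fit vs DMSO.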

Measured: AC50

CCOC(=O)C1=NN(c2ccc(Cl)cc2Cl)C(C)(C(=O)OCC)C1 (stereo not given)
inactive: [1] | [2] | [3] | [4] | [5] | [6] | [7] | [8] | [9]

CC1(C)CC(O)CC(C)(C)N1[O]
inactive: [1] | [2] | [3] | [4] | [5] | [7] | [8] | [9]

CCCCCC1=CCCC1=O
active: [4] 0.016 µM
inactive: [1] | [2] | [3] | [5] | [6] | [7] | [8] | [9]

CC(CCC(=O)O)(c1ccc(O)cc1)c1ccc(O)cc1
inactive: [1] | [2] | [3] | [4] | [5] | [7] | [8] | [9]

CCOC(=O)C1=NOC(c2ccccc2)(c2ccccc2)C1
inactive: [1] | [2] | [3] | [4] | [5] | [7] | [8] | [9]

C=CC(=O)OCCCCCCOC(=O)C=C
active: [1] 5.72 µM | [2] 5.41 µM | [3] 9.84 µM | [4] 12.8 µM | [5] 0.881 µM | [6] 11.5 µM | [7] 20 µM | [8] 26.6 µM | [9] 20 µM

CC(C)C(=O)OCCc1ccccc1
inactive: [1] | [2] | [3] | [4] | [5] | [7] | [8] | [9]

c1ccc2sc(SSN3CCOCC3)nc2c1
inactive: [4] | [5]
active: [1] 9.39 µM | [2] 7.52 µM | [3] 10.7 µM | [7] 10.7 µM | [8] 23.8 µM | [9] 10.3 µM

O=C(Cl)c1c(Cl)c(Cl)c(C(=O)Cl)c(Cl)c1Cl
active: [6] 0.016 µM
inactive: [1] | [2] | [3] | [4] | [5] | [7] | [8] | [9]

CCOC(=O)/C=C\C(=O)OCC
inactive: [1] | [2] | [3] | [4] | [5] | [7] | [8] | [9]

Nc1nc(N)nc(-c2ccccc2)n1
inactive: [1] | [2] | [3] | [4] | [5] | [6] | [7] | [8] | [9]

CC(C)c1cccc(C(C)C)c1N
inactive: [1] | [2] | [3] | [4] | [5] | [6] | [7] | [8] | [9]

CCCC(C)C(=O)OCC (stereo not given)
inactive: [1] | [2] | [3] | [4] | [5] | [7] | [8] | [9]

C=C(C)C(=O)OCCCCCCCCCCCC
inactive: [1] | [2] | [3] | [4] | [5] | [7] | [8] | [9]

CCCCCCC=O
inactive: [1] | [2] | [3] | [4] | [5] | [7] | [8] | [9]

CC/C=C\CCOC(=O)c1ccccc1O
active: [1] 13.1 µM | [2] 13.7 µM | [3] 12.4 µM | [4] 13.3 µM | [5] 14.9 µM | [7] 20 µM | [8] 31 µM | [9] 28.8 µM

O=C(Oc1ccccc1)c1ccccc1C(=O)Oc1ccccc1
inactive: [1] | [2] | [3] | [4] | [5] | [7] | [8] | [9]

COc1ccc(C(=O)c2ccccc2)c(O)c1
inactive: [1] | [2] | [3] | [4] | [5] | [6] | [7] | [8] | [9]

CCNc1nc(NC(C)(C)C)nc(OC)n1
inactive: [1] | [2] | [3] | [4] | [5] | [7] | [8] | [9]

C=CC(=O)NCOCCCC
inactive: [1] | [2] | [3] | [4] | [5] | [7] | [8] | [9]

CCN1CN(CC)CN(CC)C1
inactive: [1] | [2] | [3] | [4] | [5] | [7] | [8] | [9]

CCCCCCCCCCCC(C)=O
inactive: [1] | [2] | [3] | [4] | [5] | [7] | [8] | [9]

C=CCCCCCCCCC=O
inactive: [1] | [2] | [3] | [4] | [5] | [7] | [8] | [9]

Oc1ccc(/C=C/c2cc(O)cc(O)c2)cc1
inactive: [1] | [2] | [3] | [4] | [5] | [7] | [8] | [9]

CC(C)CCCCCOC(=O)CS
inactive: [1] | [2] | [3] | [4] | [5] | [7] | [8] | [9]

CCCCCCCO
inactive: [1] | [2] | [3] | [4] | [5] | [7] | [8] | [9]

CC=C(C)C(C)=O
inactive: [1] | [2] | [3] | [4] | [7] | [8] | [9]
active: [5] 6.7 µM

CCC1(C)C(=O)N(Cl)C(=O)N1Cl (stereo not given)
inactive: [1] | [2] | [3] | [4] | [5] | [7] | [8] | [9]

CCCCCCOC(=O)CCCCC(=O)OCCCCCC
inactive: [1] | [2] | [3] | [4] | [5] | [7] | [8] | [9]

c1ccc2c(c1)[nH]c1ccccc12
inactive: [1] | [2] | [3] | [4] | [5] | [7] | [8] | [9]

C=CC(=O)NC(C)(C)C
inactive: [1] | [2] | [3] | [4] | [5] | [7] | [8] | [9]
